Screening results: PubChem BioAssay, National Center for Advancing Translational Sciences (NCATS)
D3 antag – qHTS of D3 Dopamine Receptor Antagonist: qHTS | D3R cells, DiscoveRx beta-arrestin luminescence, antagonist mode; active compounds read low | actives 2.5% (n = 360,000) | AID 652054, 2013 | max response, negative = inhibition, %; in the data active = max response below about -50%; inconclusive = no clear call, values can overlap the other calls
Target sequence (P35462 whole entry, looked up): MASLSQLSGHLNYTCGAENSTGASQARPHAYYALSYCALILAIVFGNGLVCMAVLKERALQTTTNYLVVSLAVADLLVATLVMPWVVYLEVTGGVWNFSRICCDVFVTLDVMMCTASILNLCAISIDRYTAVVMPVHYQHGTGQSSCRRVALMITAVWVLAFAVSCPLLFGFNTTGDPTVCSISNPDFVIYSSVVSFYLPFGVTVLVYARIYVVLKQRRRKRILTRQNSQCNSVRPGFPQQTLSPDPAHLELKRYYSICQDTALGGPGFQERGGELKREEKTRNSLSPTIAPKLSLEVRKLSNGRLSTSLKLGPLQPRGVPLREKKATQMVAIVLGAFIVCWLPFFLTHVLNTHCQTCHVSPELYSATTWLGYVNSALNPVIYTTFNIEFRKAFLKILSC
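Cells expressing the human receptor were seeded at 1500 cells/well, incubated overnight at 37 degrees C in 5% CO2, then exposed to library compounds with dopamine controls for 90 minutes at 37 degrees C before luminescent detection.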
TDP1 cell CPT – qHTS for Inhibitors of human tyrosyl-DNA phosphodiesterase 1 (TDP1): qHTS in cells in presence of CPT; chicken DT40 Tdp1-/-;hTDP1 cells + 20 nM CPT, ATP luminescence, 48 h; Potency, µM (series often up to 46.2 µM), hits mostly inhibitors; actives 12% (n = 420,000); AID 686979, 2013; note: nearly all actives have a fitted effect of over 55% in size
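Cell growth measured by CellTiter-Glo luminescence after a minimum 48 h, 37 C compound exposure with 20 nM CPT in Tdp1-knockout DT40 cells stably expressing hTDP1, seeded 400/well; qHTS titration format.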
IL-1B inflam inh – qHTS for Inhibitors of Inflammasome Signaling: IL-1-beta AlphaLISA Primary Screen | THP-1 LPS/ATP IL-1B secretion, AlphaLISA, 16 h; active compounds read low | activity change, % at 57.5 µM | actives 4.7% (n = 360,000); in the data active = activity change below about -50%; inconclusive = mostly about -30% to -49%
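Secreted IL-1B measured by AlphaLISA bead assay after 16 h compound exposure of THP-1 cells; compounds (final up to 57.5 uM) added 1 h before LPS (250 ng/mL) and ATP (1.25 mM) stimulation; lower signal means less secretion.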
DRD3 agonist – qHTS of D3 Dopamine Receptor Agonist: qHTS; max activation, %; D3R DiscoveRx beta-arrestin cells, luminescence, 90 min; actives 0.58% (n = 410,000); D(3) dopamine receptor (Homo sapiens), P35462; in the data active = max activation above about 30%
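Agonist mode: compounds and dopamine controls were applied to plated cells for 90 min at 37 degrees C after an overnight attachment at 1500 cells/well. Luminescent read-out followed 30 - 60 minutes at room temperature with DiscoveRx detection reagent.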
ClpP mod – qHTS Assay for Activators of ClpP; Potency, µM (doses to about 57.5 µM); ATP-dependent Clp protease proteolytic subunit (Bacillus subtilis (strain 168)), P80244; purified B. subtilis ClpP, FRET peptide cleavage, 20 min; actives 1.9% (n = 340,000); active = well fitted falling curve with a large enough effect; inconclusive = small, poorly fitted or top-dose-only effect; inactive = no such curve, though single readings can be large or run the other way; note: the source files actives as falling curves though it sought activators and does not explain the sign; nearly all actives have a fitted effect of over 65% in size
Target sequence (P80244 whole entry, looked up): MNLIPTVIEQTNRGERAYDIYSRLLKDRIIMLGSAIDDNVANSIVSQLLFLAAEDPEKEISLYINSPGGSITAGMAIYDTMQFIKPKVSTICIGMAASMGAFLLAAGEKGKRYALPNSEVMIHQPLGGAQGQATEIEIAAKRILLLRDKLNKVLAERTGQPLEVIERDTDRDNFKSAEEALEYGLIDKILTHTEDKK
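Buffer: 100 mM Tris/HCl pH8, 100 mM KCl, 0.05% low protease BSA, 2.5% glycerol, 0.01% Tween-20. ClpP 10 microg/mL final; 20 min RT; delta FRET normalized to ADEP and DMSO controls.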
DT40 TDP1 no CPT – qHTS for Inhibitors of human tyrosyl-DNA phosphodiesterase 1 (TDP1): qHTS in cells in absence of CPT. DT40 Tdp1-/- hTDP1 cells, no CPT, ATP luminescence, 48 h. Potency, µM (doses to about 46.2 µM), usual class: inhibitors. actives 15% (n = 420,000); note: nearly all actives have a fitted effect of over 55% in size
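Luminescent ATP content (CellTiter-Glo) served as the growth readout. Knockout chicken DT40 cells expressing human TDP1 were exposed to compounds without camptothecin for a minimum 48 hr at 37 °C.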
Hits are given with their value; n = inactive; u = inconclusive; x = no result shown; [ ] = dose if it differs, or a comment. An excerpt weighted towards active compounds, which were near 21% of everything screened. Unless noted, calls come from the whole dose curve; as a rule, active = well fitted inhibition curve with a large enough effect; inconclusive = small, poorly fitted or top-dose-only effect; inactive = flat fitted curve, though single readings scatter.

SMILES	D3 antag	TDP1 cell CPT	IL-1B inflam inh	DRD3 agonist	ClpP mod	DT40 TDP1 no CPT
CCCC(=O)NNC(=O)CCC(=O)Nc1ccccc1Cl	n	n	n	n	n	n
COC(=O)c1cc(-c2ccccc2)sc1NC(=O)CN1C(=O)c2ccccc2C1=O	n	n	-62	n	n	n
COCCNC(=S)N(CCc1c(C)[nH]c2ccc(F)cc12)Cc1cccnc1	n	n	n	n	n	n
NCCCCCc1nnc(SCc2ccc(F)cc2)o1	x	x	x	n	n	x
COc1ccc(C(=O)N(O)c2ccccc2)cc1	x	n[9.04 µM]	x	x	x	n[9.04 µM]
Cc1ccc(-c2nc3cc(NC(=O)C(C)C)ccc3o2)cc1	n	n	n	n	14µM	u
CC12CCC(=O)N1C(C(=O)NNC(=O)c1ccc(Br)cc1)CS2 (stereo not drawn)	n	n	n	n	n	n
Nc1nnc(CC(=O)N/N=C/c2ccc(-c3ccccc3)o2)s1	n	n	n	n	n	n
Cc1nn2c(=O)cc(COC(=O)c3ccccc3NC(=O)c3ccccc3C)nc2s1	x	n	x	n	u	n
O=C1NC2(CCCCCC2)C(=O)N1Cc1ccc(Cl)cc1Cl	n	n	-63	n	x	u
COc1cc(/C=N/NC(=O)c2cc(-c3ccc4c(c3)OCO4)n[nH]2)ccc1O	n	u	-154	61	x	u
COc1ccc(-c2nc3ccccc3nc2-c2ccccc2)cc1	n	u	n	n	x	u
CN1CCN(CCC(=O)N/N=C/c2cc([N+](=O)[O-])ccc2O)CC1	-79	u	n	n	n	u
Cc1ccc(-n2c(C)c3c(C)nnc(C)c3c2C)cc1C	-58	15µM	u	n	n	15µM
COc1ccccc1NS(=O)(=O)c1cc(N)ccc1N1CCCCC1	n	n	n	n	n	u
COc1cccc(CNCc2ccc(OC)c3ccccc23)c1OC	n	20.6µM	-84.1	n	n	16.4µM
CCc1ccccc1NC(=O)c1cc2nc(-c3ccc(Br)cc3)cc(C(F)(F)F)n2n1	x	u	x	n	n	u
C=CCc1ccc(OCC(O)CN2CCC(Cc3ccccc3)CC2)c(OC)c1 (stereo not drawn)	n	u	u	n	n	u
N=c1c2c(-c3ccccc3)c(-c3ccccc3)oc2ncn1CCN1CCOCC1	n	u	u	n	n	16µM
c1cn(-c2ccnc(-c3ccc4c(c3)OCO4)n2)cn1	x	n	x	x	x	n
Cc1cccc(N2CCN(CCNC(=O)Nc3ccc(Cl)cc3)CC2)c1C	x	13µM	x	n	n	13µM
COC(=O)c1ccc(Nc2cc(C)nc(-c3ccccc3O)n2)cc1	n	u	n	n	u	u
COCCN(Cc1cc2cc3c(cc2nc1Cl)OCO3)C(=O)Nc1ccc(F)cc1	n	16µM	-71	n	n	11µM
O=C(NCc1ccco1)c1ccc2c(c1)N(Cc1ccccc1)C(=O)c1ccccc1S2	x	n	x	n	n	n
CN1C(=O)S/C(=C/c2cccnc2)C1=O	n	u	n	n	n	n
SMILES	D3 antag	TDP1 cell CPT	IL-1B inflam inh	DRD3 agonist	ClpP mod	DT40 TDP1 no CPT
CCOc1ccc2c(CC)cc(=O)oc2c1OCC	n	n	n	n	n	n
N=c1sc2ccccc2n1-c1ccccc1	n	u	n	n	n	26µM
BrC(=C\c1ccccc1)/C=N/Nc1nc(N2CCOCC2)nc(N2CCOCC2)n1	n	2.3µM	-129	n	x	13µM
O=C(NCCc1ccccc1)c1ccc2c(c1)N(Cc1ccccc1)C(=O)CS2=O (stereo not drawn)	n	u	n	n	n	u
COc1ccc(Cc2nc3ccccc3n2CC(=O)N/N=C/c2ccc(C)cc2O)cc1OC	n	2.1µM	n	n	n	0.65µM
O=C(O)c1cc(OCc2ccccc2)cc(OCc2ccccc2)c1	n	n	n	n	x	n
CC(C)(C)c1ccc(-c2noc(CCC(=O)N3CCOCC3)n2)cc1	n	u	n	n	x	18µM
CCc1ccc(N2CCn3c2nc2c3c(=O)n(C/C=C/c3ccccc3)c(=O)n2C)cc1	x	n	x	n	n	n
CC(C)C[C@H](NC(=O)c1[nH]cnc1C(=O)N[C@@H](Cc1ccccc1)C(=O)OC(C)(C)C)C(=O)OCc1ccccc1	n	u	n	n	n	23µM
CCOC(=O)C(=O)Nc1ccc(S(=O)(=O)Nc2nccs2)cc1	n	n	n	n	n	n
Cn1c(=O)c2c(nc(N/N=C/c3cccs3)n2Cc2ccccc2)n(C)c1=O	n	u	n	n	n	23µM
CCn1nc(C)c(/C=N/NC(=O)c2ccc3c(c2)c(C)c(C)n3Cc2ccccc2)c1C	n	10µM	n	n	10µM	10µM
COC(=O)c1sc(S(=O)(=O)N2CCN(c3ccccc3F)CC2)c(C(=O)OC)c1C	n	15µM	n	n	x	u
CC(C)OC(=O)c1cc2c(ccn2C)n1CC(=O)N(Cc1ccccc1)c1ccccc1	n	u	-64	n	28µM	16µM
CC(C)CNC(=O)COC(=O)c1cc(Cl)cc(Cl)c1N	n	n	n	n	16µM	n
COC(=O)c1ccc2nc(C3CCCCC3)c(Cc3ccccc3C(F)(F)F)n2c1	n	u	n	n	n	u
OC[C@@H]1CN(Cc2ccc(-c3ccccc3)cc2)C[C@H](n2cnc3c(Nc4ccccc4)ncnc32)O1	n	4.1µM	u	n	n	u
O=C(Oc1ccccc1C(=O)Nc1ccccc1)c1ccc(Br)c([N+](=O)[O-])c1	n	n	-73.1	n	x	u
